Assay results from PubChem BioAssay AID1851 (National Center for Advancing Translational Sciences (NCATS), 2009).
The whole screen tested about 16,000 compounds, of which about 2,600 (16%) were called active. Another 20% or so got no clear call; they are omitted. Only a sample is shown. Unmarked numbers belong to inactive results. Calls come from the whole dose curve; as a rule, active = well fitted curve in the direction sought with a large enough effect; inconclusive = small, poorly fitted or top-dose-only effect, or effect the other way; inactive = no such curve, though single readings can be large or run the other way.

target: Cytochrome P450 2D6 (Homo sapiens) (UniProt P10635); experiment: Cytochrome panel assay with activity outcomes; conditions: recombinant CYP, pro-luciferin dealkylation, luminescence, p450-cyp2d6; series mostly up to 57.1 µM; activity, negative = inhibition: at the top concentration
% is set by controls: 0 for no effect and ±100 for the full control effect.

Sequence of Cytochrome P450 2D6 (Homo sapiens) (P10635 whole entry, looked up): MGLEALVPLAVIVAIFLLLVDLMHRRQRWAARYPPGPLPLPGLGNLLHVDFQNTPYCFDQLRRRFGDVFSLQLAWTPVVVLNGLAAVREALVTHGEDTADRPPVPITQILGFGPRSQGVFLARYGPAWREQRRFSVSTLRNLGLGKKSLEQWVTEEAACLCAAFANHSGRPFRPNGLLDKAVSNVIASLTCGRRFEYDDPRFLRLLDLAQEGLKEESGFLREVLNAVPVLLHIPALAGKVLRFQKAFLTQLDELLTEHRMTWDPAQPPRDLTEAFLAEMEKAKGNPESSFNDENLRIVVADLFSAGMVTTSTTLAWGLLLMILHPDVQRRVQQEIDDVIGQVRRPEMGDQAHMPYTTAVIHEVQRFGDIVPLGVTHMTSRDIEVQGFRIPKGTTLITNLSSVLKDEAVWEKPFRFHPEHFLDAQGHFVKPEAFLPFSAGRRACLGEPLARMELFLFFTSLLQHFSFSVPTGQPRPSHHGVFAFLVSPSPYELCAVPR

Compound | activity, negative = inhibition | AC50
CCCNC(=O)OC[C@@H]1O[C@H](CCO/N=C(\C)CCN2CCCc3nc(C)c(C)cc32)C=C[C@@H]1Oc1ccc(OC)cc1 | -18.3% [at 11.4 µM] | 
Cc1ccc(C(C(=O)NC2CCCCC2)N(CC2CCCO2)C(=O)CNC(=O)c2cccs2)cc1 (configuration not stated) |  | 10 µM (active)
Cc1cccc(CNc2ncnc3ccc(-c4ccc5c(c4)OCO5)cc23)c1 |  | 0.501 µM (active)
Cc1ccc(S(=O)(=O)N[C@H]2COC(=O)C/C=C\[C@H](C)[C@@H](NS(=O)(=O)c3ccc(C)cc3)COC(=O)C/C=C\[C@@H]2C)cc1 | 8.84% [at 11.4 µM] | 
S=C(Nc1ccccc1)N1CCCCC1 | 4.42% | 
CCC/C=C(\CCC)C(NC(=O)Oc1ccc(F)cc1)c1ccc(C(=O)OC)cc1 (configuration not stated) | -20.4% | 
O=C(O)c1cc(S(=O)(=O)N2CCCCC2)ccc1F | 7.06% | 
O=C(CSc1nc2ccccc2[nH]1)Nc1c(F)cccc1F | -12.7% | 
Clc1ccc(CSc2ncnc3c2ncn3[C@@H]2CCCCO2)cc1 | -9.38% [at 11.4 µM] | 
COc1cc(N)c(Cl)cc1C(=O)CCC1CCN(CCNS(C)(=O)=O)CC1 |  | 12.6 µM (active)
COc1ccccc1/C=C/C=N/N1CCN(Cc2cccc3ccccc23)CC1 |  | 7.94 µM (active)
Cn1cccc1C(=O)N1CCC2(CCCN(c3ccccc3)C2)CC1 | -4.1% | 
C=CCNCCOCCOc1ccc(C)cc1[N+](=O)[O-] |  | 3.16 µM (active)
c1ccc(N2CCN(CCCOc3ccc4c(c3)OCO4)CC2)cc1 |  | 0.126 µM (active)
CCOC(=O)c1cc(-c2ccccc2)sc1NC(=O)C(C)(C)C | 19.9% | 
Cc1cc(=O)oc(C)c1C(=O)Nc1ccc(Cl)cn1 | 2.86% | 
CC1(C)Cc2ccccc2C(NNC(=O)c2ccncc2)=N1 |  | 7.94 µM (active)
COC(=O)c1nc(NC(=O)c2ccccc2)n[nH]1 | -23.8% | 
Nc1cc(=O)[nH]c(SCC(=O)Nc2ccc(S(=O)(=O)N3CCOCC3)cc2)n1 | -25.6% | 
c1cncc(CNc2cc(-c3ccoc3)ncn2)c1 | -8.57% | 
Cn1c2c(c(=O)n(C)c1=O)C(C(F)(F)F)(C(F)(F)F)N=C(c1ccc(Cl)cc1)N2 | 18.2% | 
Cc1ccnc2nc(C(=O)OCC(=O)Nc3ccc4c(c3)OC(F)(F)O4)nn12 | -21.3% | 
Cc1cc(C)c(NC(=O)CS(=O)CC(=O)NCCCc2ccccc2)c(C)c1 (configuration not stated) | -8.29% | 
Cn1cc(-c2nc3cncnc3n(-c3ccccc3)c2=O)c2ccccc21 | -7.45% | 
CC1(C)Cc2c(sc3nc(-c4ccccc4)n(N)c(=O)c23)CO1 | -5.96% | 

Compound | activity, negative = inhibition | AC50
Cc1ccc(-c2nc3ncccn3c2NC(=O)C2CC2)cc1 | -1.06% | 
COc1ccc2[nH]cc(CCNc3ccnc(-c4ccccc4Cl)n3)c2c1 |  | 20 µM (active)
CCOC(=O)N1CCN(C(=O)CN(C)S(=O)(=O)c2ccc3c(c2)C(C)(C)C(=O)N3C)CC1 | 20.2% | 
CCC/C=C(\CCC)C(NS(=O)(=O)c1cccc2cccnc12)c1ccc(C(=O)OC)cc1 (configuration not stated) | -12% | 
O=C(NC1CCCCC1)C12CC3CC(C1)CC(n1cncn1)(C3)C2 |  | 11.2 µM (active)
Cc1ccc(C)c(N2CCN(C(=O)C3CCN(S(=O)(=O)c4cccc5nsnc45)CC3)CC2)c1 | -14.1% | 
Cn1c(=O)n2n(c1=O)[C@H]1[C@H](O)[C@H]3O[C@@H]3/C(=N/OC[C@@H](O)COCc3ccco3)[C@@H]1CC2 | 15.6% [at 11.4 µM] | 
O=C1CCCC=C1[C@@H](O)C1CCCCC1 | 11.1% [at 11.4 µM] | 
Cc1ccc(CCNC(=O)C2CC(c3ccccc3[N+](=O)[O-])=NO2)cc1 (configuration not stated) |  | 2.51 µM (active)
Cc1c(-c2ccc(F)cc2)nc(N)c(C#N)c1-c1cccs1 | -11% | 
Cc1noc(NS(=O)(=O)c2ccc(N/C=C/C(=O)c3ccc4c(c3)OCO4)cc2)c1C | -18% | 
CN(C)c1ncc2nc(-c3cc(F)cc(F)c3)c(=O)n(Cc3ccc(F)cc3)c2n1 | 10% | 
Nc1nc(=O)c2[nH]cnc2n1O | -6.92% [at 11.4 µM] | 
CCc1nnc(NC(=O)c2cc(-c3ccccc3)nn2-c2ccccc2)s1 | -15.9% | 
N#CN(CC(N)=O)c1nc(N2CCCCC2)nc(N2CCCCC2)n1 |  | 14.1 µM (active)
COC(=O)c1ccc(Oc2cc(C)nc(-n3nc(C)cc3C)n2)cc1 | -10.5% | 
c1ccc2c(NC3CC3)nc(-c3ccoc3)nc2c1 | -19.8% | 
O=C(Nc1ccc2c(c1)OCCO2)c1cc2sccc2n1Cc1ccccc1 |  | 7.94 µM (active)
COc1ccc(Oc2ncc3nc(C)c(=O)n(C)c3n2)cc1 | -3.79% | 
c1ccc(NCCSc2nc3ccccc3s2)cc1 | 1.99% [at 11.4 µM] | 
O=C(O)C[C@H](Cc1ccccc1Cl)C(=O)O | -0.233% [at 11.4 µM] | 
CC(=O)Nc1nnc(SCc2ccc(F)cc2)s1 | -0.935% | 
CC1Cc2ccccc2N1C(=O)Cn1cc([N+](=O)[O-])cn1 (configuration not stated) | -4.04% | 
Nc1c(OCC(=O)O)ccc2cc(S(=O)(=O)O)ccc12 | -4.66% [at 11.4 µM] | 
Cc1ccc(-n2nnnc2SCC(=O)NNC(=O)c2ccco2)c(C)c1 | 21.1% | 

Compound | activity, negative = inhibition | AC50
c1cncc(CNc2ccnc(-c3ccc4c(c3)OCO4)n2)c1 |  | 10 µM (active)
O=C(Nc1ccc(S(=O)(=O)N2CCCCC2)cc1)c1ccc(CN2CCc3ccccc3C2)cc1 |  | 0.251 µM (active)
CCN(CC)C(=O)CSc1nnc(CNc2ccc(F)cc2)o1 | 16.3% | 
O=C(NCc1ccco1)c1ccc2c(=O)n(-c3ccccc3)c(=S)[nH]c2c1 | 5.2% | 
N[C@@H](C(=O)O)c1ccc(O)c(C(=O)O)c1 | -5.56% | 
S=C(S)NCCN1CCNCC1 | -7.83% [at 11.4 µM] | 
Cc1cc(-c2cc(-c3ccc(Cl)cc3)nc(N)c2C#N)co1 | -12.3% | 
CC(C)Cn1c(-c2nn(C)cc2Cl)n[nH]c1=S | -6.99% | 
Clc1ccc(-c2nnc(-c3ccco3)o2)cc1 | -8.43% | 
O=c1c(-c2cccs2)nc2cncnc2n1C1CC1 | -6.01% | 
Cn1cccc1C(=O)N1CCC2(CCN(Cc3ccncc3)CC2)CC1 | -13.4% | 
C1COC(NC(C2CC2)C2CC2)=N1 |  | 0.398 µM (active)
O=S(=O)(NCc1cc(-c2ccc(Cl)cc2)no1)c1ccc(Cl)cc1 |  | 0.631 µM (active)
COc1ccccc1CNc1cc(-c2ccccc2OC)ncn1 |  | 20 µM (active)
O=[N+]([O-])c1ccccc1N=Nc1c(O)[nH]c2ccc(S(=O)(=O)O)cc12 | -12.1% [at 11.4 µM] | 
C[C@H](NC(=O)c1ccc(Cl)c(Cl)c1)c1ccc(-c2ccccc2)cc1 | -1.17% [at 11.4 µM] | 
CCc1cccc2c3c([nH]c12)[C@@](CC)(CC(=O)O)OCC3 | 8.03% [at 25.6 µM] | 
O=c1nc2ccccc2c(NS(=O)(=O)c2ccc(Cl)cc2)n1-c1ccccc1 | 10.2% | 
CCOC(=O)c1cnc(SCCc2ccccc2)nc1N |  | 2 µM (active)
CCc1ccc(OCC(=O)NNC(=O)CSc2ncnc3sc(C)c(C)c23)cc1 | 1.22% | 
CN1CCN(c2ncc3nc(-c4ccc(Cl)cc4)c(=O)n(CCC#N)c3n2)CC1 | 4.88% | 
COC(=O)[C@@H]1CC[C@H](C)[C@@H](c2ccc(C)cc2)N1C(=O)c1ccc(/C=N\O[C@@H](C)c2cn([C@H]3COC[C@H]3O)nn2)cc1 | -10% [at 11.4 µM] | 
Cc1noc(C)c1C(=O)N1CCC2(CCCN(c3ccncc3)C2)CC1 | 2.43% | 
Cc1ccccc1-c1nc(Nc2ccncc2)c2ccccc2n1 | -15.9% | 
CC(=O)NCCNc1ccnc(-c2ccccc2C(F)(F)F)n1 | -6.01% | 

Compound | activity, negative = inhibition | AC50
CCOC(=O)N/N=C1/C[C@@H](O)[C@@H](O)[C@@H]2[C@@H]3C(=O)N(CC)C(=O)[C@H]3CC[C@@H]12 | 7.29% [at 11.4 µM] | 
Cc1nc2c(ccc3nc(NC(=O)c4ccc(S(=O)(=O)N(C)C)cc4)sc32)s1 | -2.32% | 
CS(=O)(=O)Nc1cccc(-c2cncnc2-n2ccnc2)c1 | -7.9% | 
CCn1c(C)nc2cc(S(=O)(=O)C(F)F)ccc21 | -10.5% | 
CN1CCN(C(=O)C(C(=O)c2ccc(F)cc2)n2ccccc2=O)CC1 (configuration not stated) | 6.96% | 
COCCNc1ccnc(-c2c(C)noc2C)n1 | 4.32% | 
COCC(=O)N/N=C/c1ccc(Sc2nc3ccccc3s2)o1 | -14.8% | 
CC(=O)C1=NOC(CNC(=O)c2c(-c3ccccc3Cl)noc2C)C1 (configuration not stated) | -4.95% | 
COc1ccc(C(=O)NNC(=O)CSc2nnc(COc3ccc4ccccc4c3)n2C)cc1 | -0.0652% | 
COc1cccc(C(CC(=O)Nc2cccc3ccccc23)NC(=O)c2ccccc2)c1 (configuration not stated) | -16.1% | 
COc1ccc(-n2c(=O)c(-c3cccc(Cl)c3)nc3cncnc32)cc1 | -12.5% | 
CCNc1ncc2nc(C)c(=O)n(CCc3ccccc3)c2n1 | -11.9% | 
O=C(O)CCCCCCCC(=O)O | 2.09% | 
CN(Cc1ccco1)c1nc(-c2ccoc2)nc2ccccc12 |  | 15.8 µM (active)
Cc1nnc(-c2cnn(-c3ccccc3)c2N)n1Cc1ccccc1 | 1.53% | 
O=C1[C@@H]2[C@H]3[C@H](O)[C@H](O)C/C(=N/OCc4ccccc4)[C@H]3CC[C@H]2C(=O)N1c1ccc(F)cc1F | -7.87% [at 11.4 µM] | 
Cc1noc(C)c1C(=O)N1CCC[C@@]2(CCN(c3ccccc3)C2)C1 | -15% | 
COc1ccc(CNc2cc(-c3ccccc3CN(C)C)ncn2)c(OC)c1 |  | 12.6 µM (active)
O=C1N=C2SCCN2/C1=C\c1c(Cl)cccc1Cl | -4.25% | 
Cn1cnc([N+](=O)[O-])c1Sc1nc(N)nc2c1ncn2Cc1ccccc1 | 15.1% [at 11.4 µM] | 
CC(C)[C@H](Sc1nc(N)nc2nc[nH]c12)C(=O)O | 2.46% [at 11.4 µM] | 
Cc1cc(-c2ccccc2)[nH]c(=O)c1S(=O)(=O)c1ccc(Cl)cc1 | -13.2% | 
